# Measurements reported in the supplement of paper PMC12350171.
# Counter-ions that a name gives are not always drawn. Values without a mark were called inactive.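 Rule for the calls: active = AUC significantly below DMSO controls by Student t-fit with adjusted P under 0.01; inactive = not significantly reduced.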
# Tested on: Haemophilus parainfluenzae
# Assay: growth AUC normalised to DMSO control (fraction of control); higher = less growth inhibition, active = hit call of the paper
# Conditions: 20 µM
# How it was run: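 Pathogens were passaged twice under anaerobic conditions, then inoculated into pre-reduced mGAM plates at a starting OD578 of 0.01, with compound at 20 μM and 1% DMSO, and sealed with breathable membranes. For Haemophilus parainfluenzae, the medium was supplemented with hemin and NAD. OD578 was read every hour for 24 h in three biological replicates. Growth-curve AUC was calculated by the trapezoidal rule up to the exponential-to-stationary transition and normalised to DMSO controls on the same plate.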
row,Compound,growth AUC normalised to DMSO control
1,C=CCSCC1Nc2cc(Cl)c(S(N)(=O)=O)cc2S(=O)(=O)N1 (stereo unspecified) [Althiazide],1.07
2,Nc1nc(=O)[nH]cc1F [Flucytosine],0.95
3,O=C(NCC1CCCCN1)c1cc(OCC(F)(F)F)ccc1OCC(F)(F)F (stereo unspecified) [Flecainide acetate],0.99
4,C[C@H]1O[C@@H](O[C@H]2[C@@H](O)C[C@H](O[C@H]3[C@@H](O)C[C@H](O[C@H]4CC[C@@]5(C)[C@H](CC[C@@H]6[C@@H]5C[C@@H](O)[C@]5(C)[C@@H](C7=CC(=O)OC7)CC[C@]65O)C4)O[C@@H]3C)O[C@@H]2C)C[C@H](O)[C@@H]1O [Digoxin],0.979
5,CN(Cc1ccc(C(C)(C)C)cc1)Cc1cccc2ccccc12 [Butenafine hydrochloride],0.913
6,O=P(O)(O)C(Cl)(Cl)P(=O)(O)O [Clodronate disodium],0.965
7,CCCOc1ccc(C(=O)OCCN(CC)CC)cc1N [Proparacaine hydrochloride],1.01
8,NS(=O)(=O)c1cc2c(cc1Cl)N=CNS2(=O)=O [Chlorothiazide],1.01
9,COc1c(O[C@@H]2O[C@H](CO)[C@@H](O)[C@H](O)[C@H]2O)cc2c(c1OC)-c1ccc(SC)c(=O)cc1[C@@H](NC(C)=O)CC2 [Thiocolchicoside],0.996
10,CC(C(=O)O)c1cccc(Oc2ccccc2)c1 (stereo unspecified) [Fenoprofen calcium salt dihydrate],0.945
11,CC(C)NCC(O)c1ccc2ccccc2c1 (stereo unspecified) [Pronethalol hydrochloride],1
12,CC(=O)OCC(=O)[C@@]1(OC(C)=O)[C@@H](C)C[C@H]2[C@@H]3C[C@H](F)C4=CC(=O)C=C[C@]4(C)[C@@]3(F)[C@@H](O)C[C@@]21C [Diflorasone Diacetate],0.953
13,CCC(=O)O[C@]1(C(=O)SCF)[C@H](C)C[C@H]2[C@@H]3C[C@H](F)C4=CC(=O)C=C[C@]4(C)[C@@]3(F)[C@@H](O)C[C@@]21C [Fluticasone propionate],0.997
14,CC[C@H](C)[C@H](N)C1=N[C@H](C(=O)N[C@@H](CC(C)C)C(=O)N[C@H](CCC(=O)O)C(=O)N[C@H](C(=O)N[C@H]2CCCCNC(=O)[C@H](CC(N)=O)NC(=O)[C@@H](CC(=O)O)NC(=O)[C@H](Cc3cnc[nH]3)NC(=O)[C@@H](Cc3ccccc3)NC(=O)[C@H]([C@@H](C)CC)NC(=O)[C@@H](CCCN)NC2=O)[C@@H](C)CC)CS1 [Bacitracin],0.999
15,CCCCN(CCCC)CCC(O)c1cc2c(Cl)cc(Cl)cc2c2cc(C(F)(F)F)ccc12 (stereo unspecified) [Halofantrine hydrochloride],1.06
16,CCN(CC)C(=O)c1ccc(O)c(OC)c1 [Ethamivan],1.03
17,CN1CCN(CCCN2c3ccccc3Sc3ccc(Cl)cc32)CC1 [Prochlorperazine dimaleate],0.913
18,CO/N=C(\C(=O)N[C@@H]1C(=O)N2C(C(=O)O)=C(COC(N)=O)CS[C@H]12)c1ccco1 [Cefuroxime sodium salt],0.0255 (active)
19,C[C@H](CCC(=O)O)[C@H]1CC[C@H]2[C@@H]3CC[C@@H]4C[C@H](O)CC[C@]4(C)[C@H]3CC[C@]12C [Lithocholic acid],1.04
20,CN1CCC(=C2c3ccccc3CCc3sccc32)CC1 [Pizotifen malate],0.936
21,CCOC(=O)C1=C(COCCN)NC(C)=C(C(=O)OC)C1c1ccccc1Cl (stereo unspecified) [Amlodipine],0.989
22,CNC1(C)C2CCC(C2)C1(C)C (stereo unspecified) [Mecamylamine hydrochloride],0.988
23,CCC(=O)O[C@]1(C(=O)CCl)[C@@H](C)C[C@H]2[C@@H]3CCC4=CC(=O)C=C[C@]4(C)[C@@]3(F)[C@@H](O)C[C@@]21C [Clobetasol propionate],1.47
24,C(=C\c1ccccc1)/CN1CCN(C(c2ccccc2)c2ccccc2)CC1 [Cinnarizine],0.817
25,O=S(=O)(O)CCS [Coenzyme M],1.06
26,CC[N+](C)(C)c1cccc(O)c1 [Edrophonium chloride],0.936
